# Reference: ChEMBL document CHEMBL1961873, “Compounds: GSK PKIS; Assays: Nanosyn kinase panel” (2012)
# Assays:
# [1] = target: T1, Serine/threonine-protein kinase TBK1 (Homo sapiens) (UniProt Q9UHD2); details: at 1 µM;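 also: values are mean inhibition of TBK1, screened as part of the GSK published kinase inhibitor set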
# T1 sequence (whole entry): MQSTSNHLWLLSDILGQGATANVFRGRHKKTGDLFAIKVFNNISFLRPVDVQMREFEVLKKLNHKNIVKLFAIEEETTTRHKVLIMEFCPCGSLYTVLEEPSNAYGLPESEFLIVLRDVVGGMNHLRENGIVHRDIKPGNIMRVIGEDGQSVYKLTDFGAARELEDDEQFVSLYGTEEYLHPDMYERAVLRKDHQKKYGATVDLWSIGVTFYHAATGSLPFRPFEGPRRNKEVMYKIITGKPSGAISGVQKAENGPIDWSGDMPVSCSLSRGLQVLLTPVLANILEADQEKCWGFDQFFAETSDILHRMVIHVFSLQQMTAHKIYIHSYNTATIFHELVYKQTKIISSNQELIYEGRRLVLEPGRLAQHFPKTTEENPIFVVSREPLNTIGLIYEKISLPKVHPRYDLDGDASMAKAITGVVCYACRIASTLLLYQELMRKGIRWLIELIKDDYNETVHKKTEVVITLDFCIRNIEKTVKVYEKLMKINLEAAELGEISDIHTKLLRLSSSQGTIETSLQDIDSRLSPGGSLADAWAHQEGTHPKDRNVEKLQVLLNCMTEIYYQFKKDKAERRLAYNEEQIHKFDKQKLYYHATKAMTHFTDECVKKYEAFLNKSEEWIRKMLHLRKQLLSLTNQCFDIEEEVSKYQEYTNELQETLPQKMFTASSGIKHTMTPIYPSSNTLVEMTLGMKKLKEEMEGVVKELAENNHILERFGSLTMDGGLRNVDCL
# [2] = target: T2, Testis-specific serine/threonine-protein kinase 1 (Homo sapiens) (UniProt Q9BXA7); details: at 0.1 µM
# T2 sequence (whole entry): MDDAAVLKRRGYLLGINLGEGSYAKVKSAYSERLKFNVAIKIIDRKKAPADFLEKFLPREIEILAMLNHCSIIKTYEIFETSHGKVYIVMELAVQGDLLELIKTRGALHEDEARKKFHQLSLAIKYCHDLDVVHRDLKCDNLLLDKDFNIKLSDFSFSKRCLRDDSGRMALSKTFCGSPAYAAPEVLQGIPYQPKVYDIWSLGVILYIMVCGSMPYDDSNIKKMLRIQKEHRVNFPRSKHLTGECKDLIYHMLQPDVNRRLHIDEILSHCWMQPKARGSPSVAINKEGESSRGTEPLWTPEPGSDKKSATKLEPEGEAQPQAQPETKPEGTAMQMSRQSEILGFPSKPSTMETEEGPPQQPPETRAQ
# [3] = target: T2, Testis-specific serine/threonine-protein kinase 1 (Homo sapiens); details: at 1 µM
# [4] = target: T3, Testis-specific serine/threonine-protein kinase 2 (Homo sapiens) (UniProt Q96PF2); details: at 0.1 µM
# T3 sequence (whole entry): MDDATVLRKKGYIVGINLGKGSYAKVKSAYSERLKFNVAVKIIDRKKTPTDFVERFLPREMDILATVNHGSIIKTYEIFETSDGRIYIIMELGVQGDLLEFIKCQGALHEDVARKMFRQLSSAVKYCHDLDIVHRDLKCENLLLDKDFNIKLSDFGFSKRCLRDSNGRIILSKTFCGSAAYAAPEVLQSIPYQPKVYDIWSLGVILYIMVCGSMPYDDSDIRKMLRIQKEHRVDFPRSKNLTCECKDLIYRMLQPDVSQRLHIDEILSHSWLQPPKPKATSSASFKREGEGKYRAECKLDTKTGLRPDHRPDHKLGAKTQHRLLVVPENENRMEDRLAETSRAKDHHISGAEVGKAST
# [5] = target: T3, Testis-specific serine/threonine-protein kinase 2 (Homo sapiens); details: at 1 µM
# [6] = target: Casein kinase I isoform alpha (Homo sapiens) (UniProt P48729); details: at 0.1 µM
# [7] = target: Casein kinase I isoform alpha (Homo sapiens) (UniProt P48729); details: at 1 µM
# [8] = target: Casein kinase I isoform gamma-1 (Homo sapiens) (UniProt Q9HCP0); details: at 0.1 µM
# [9] = target: Casein kinase I isoform gamma-1 (Homo sapiens) (UniProt Q9HCP0); details: at 1 µM
# [10] = target: Casein kinase I isoform gamma-2 (Homo sapiens) (UniProt P78368); details: at 0.1 µM;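 also: values are mean inhibition figures reported as part of the GSK PKIS dataset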
# Chain of Casein kinase I isoform gamma-2 (Homo sapiens) (P78368 whole entry, looked up, canonical isoform): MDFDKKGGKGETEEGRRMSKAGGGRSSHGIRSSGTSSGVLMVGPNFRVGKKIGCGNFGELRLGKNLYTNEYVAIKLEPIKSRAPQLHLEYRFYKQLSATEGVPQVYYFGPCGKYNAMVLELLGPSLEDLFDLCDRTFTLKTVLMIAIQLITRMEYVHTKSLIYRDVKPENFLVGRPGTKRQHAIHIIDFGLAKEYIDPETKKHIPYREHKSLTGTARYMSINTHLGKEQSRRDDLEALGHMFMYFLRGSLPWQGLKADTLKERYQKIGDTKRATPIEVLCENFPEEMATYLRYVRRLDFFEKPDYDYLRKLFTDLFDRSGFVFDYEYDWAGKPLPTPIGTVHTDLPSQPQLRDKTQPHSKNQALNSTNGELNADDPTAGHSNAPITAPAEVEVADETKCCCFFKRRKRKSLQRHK
# Chain of Casein kinase I isoform alpha (Homo sapiens) (P48729 2-337 limits assumed): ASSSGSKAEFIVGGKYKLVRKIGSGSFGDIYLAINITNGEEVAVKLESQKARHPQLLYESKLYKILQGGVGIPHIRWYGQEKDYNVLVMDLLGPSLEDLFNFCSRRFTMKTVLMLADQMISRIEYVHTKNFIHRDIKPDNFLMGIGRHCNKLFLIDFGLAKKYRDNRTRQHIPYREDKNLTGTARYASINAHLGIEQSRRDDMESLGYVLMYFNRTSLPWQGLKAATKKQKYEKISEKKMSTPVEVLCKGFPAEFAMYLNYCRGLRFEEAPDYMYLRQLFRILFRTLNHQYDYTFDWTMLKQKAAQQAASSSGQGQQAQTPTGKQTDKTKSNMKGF
# Chain of Casein kinase I isoform gamma-1 (Homo sapiens) (Q9HCP0 whole entry, looked up, canonical isoform): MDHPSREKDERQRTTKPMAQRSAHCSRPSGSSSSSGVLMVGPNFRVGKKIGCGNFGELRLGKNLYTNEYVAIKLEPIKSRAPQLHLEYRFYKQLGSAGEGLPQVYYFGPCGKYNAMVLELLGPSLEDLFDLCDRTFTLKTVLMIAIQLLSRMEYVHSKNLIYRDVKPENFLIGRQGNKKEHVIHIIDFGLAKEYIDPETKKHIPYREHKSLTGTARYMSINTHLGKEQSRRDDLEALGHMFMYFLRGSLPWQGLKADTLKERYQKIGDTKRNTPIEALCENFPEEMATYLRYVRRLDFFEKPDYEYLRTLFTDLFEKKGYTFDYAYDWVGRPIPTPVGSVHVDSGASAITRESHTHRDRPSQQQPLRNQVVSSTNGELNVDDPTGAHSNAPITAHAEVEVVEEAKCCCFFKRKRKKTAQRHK
Structure (SMILES),inhibition [1],inhibition [2],inhibition [3],inhibition [4],inhibition [5],inhibition [6],inhibition [7],inhibition [8],inhibition [9],inhibition [10]
O=C(Nc1ccc(Oc2ccc3[nH]c(NC(=O)c4ccccc4)nc3c2)cc1)Nc1cc(C(F)(F)F)ccc1F,4.56%,2.04%,0.69%,1.68%,0.74%,3.86%,3.79%,2.09%,2.88%,1.66%
CS(=O)(=O)CCNCc1ccc(-c2ccc3ncnc(Nc4ccc(OCc5ccccc5)c(Br)c4)c3c2)o1,1.05%,2.71%,2.53%,1.22%,1%,1.67%,0.68%,0.63%,-0.07%,-0.49%
COc1cc2ncn(-c3cc(OCc4ccccc4C(F)(F)F)c(C(C)=O)s3)c2cc1OC,2.12%,2.55%,3.05%,1.34%,1.53%,3.35%,2.73%,2.77%,3.34%,2.24%
O=C1Nc2ccccc2/C1=C/Nc1ccc(-n2cncn2)cc1,17.3%,4.37%,7.35%,3.01%,5.54%,3.79%,10.3%,4.33%,7.11%,3.66%
COc1ccc2cc(-c3c(-c4ccncc4)nc(-c4ccc([S+](C)[O-])cc4C)n3C)ccc2c1 (stereo not given),1.97%,0.4%,-0.58%,0.06%,-0.06%,0.77%,0.53%,-0.99%,-0.39%,-0.73%
NCc1ccc(-n2c(-c3nonc3N)nc3cnccc32)cc1,11.6%,9.68%,32.2%,3.06%,3.08%,3.56%,9.76%,5.74%,8.48%,3.49%
NC(=O)c1cc(-c2ccc(F)cc2)cc(-c2ccncc2)c1N,2.04%,3.98%,5.61%,2.71%,4.29%,6.79%,2.14%,4.19%,4.95%,3.82%
COC(=O)Nc1nc2ccc(Sc3ccc(NC(=O)Nc4cc(C(F)(F)F)ccc4F)cc3)cc2[nH]1,2.38%,-0.48%,-2.84%,-0.2%,-1.84%,-0.33%,1.98%,-0.12%,0.47%,-0.85%
COc1cc(Nc2ncc3c(C)nc(-c4cccc(Oc5ccccc5)c4)n3n2)cc(OC)c1OC,28.8%,3.11%,5.53%,1.01%,-1.11%,6.15%,3.63%,1.67%,3.71%,0.59%
NC(=O)Cc1ccccc1Oc1nccc(-c2c(-c3ccc(F)cc3)ncn2C2CCNCC2)n1,4.55%,2.65%,1.8%,1.16%,-0.31%,9.09%,12.9%,4.95%,10.3%,3.59%
CCS(=O)(=O)c1ccc(OC)c(Nc2ncc(-c3ccccc3Cl)o2)c1,7.68%,4.33%,-0.15%,1.6%,0.12%,0.11%,3.37%,0.27%,0.86%,0.2%
N#Cc1ccc(Oc2nccc(-c3c(-c4ccc(F)cc4)ncn3C3CCNCC3)n2)cc1,3.03%,3.77%,4.18%,1.71%,4.59%,4.15%,10.1%,3.79%,5.9%,3.52%
COc1ccc2cc(-c3c(-c4ccncc4)nc(-c4ccc(S(C)(=O)=O)cc4C)n3C)ccc2c1,5.22%,4.54%,6.64%,2.43%,3.81%,2.38%,4%,3.35%,4.23%,2.92%
COc1ccc(C2=C(N3CCc4ccccc43)C(=O)NC2=O)cc1,7.18%,4.87%,6.13%,3.64%,3.35%,3.74%,8.77%,3.77%,4.09%,3.12%
CN1CCN(CCCNc2nc3ccc(Oc4ccc(NC(=O)Nc5cc(C(F)(F)F)ccc5F)cc4)cc3[nH]2)CC1,3.78%,0.87%,-0.16%,-0.81%,-1.46%,1.84%,0.56%,-1.36%,-3.19%,-4.72%
O=C(Nc1n[nH]c2nc(-c3ccco3)ccc12)C1CC1,2.8%,1.99%,-0.53%,0.63%,-1.49%,0.06%,3.38%,0.09%,1.22%,-0.26%
Fc1ccc(-c2ncn(CCCN3CCOCC3)c2-c2ccncc2)cc1,0.48%,-0.41%,-0.42%,-1.62%,-0.63%,2.04%,5.39%,0.8%,1.79%,1.74%

Structure (SMILES),inhibition [1],inhibition [2],inhibition [3],inhibition [4],inhibition [5],inhibition [6],inhibition [7],inhibition [8],inhibition [9],inhibition [10]
CCC(=O)Nc1ccc(C)c(-c2ccc(C(=O)NCC3CC3)cc2)c1,2.69%,3.66%,3.59%,1.6%,1.74%,2.53%,3.41%,2.54%,3%,2.3%
COc1cc(Nc2ncc(-c3ccccc3)o2)cc(OC)c1OC,13.7%,0.03%,-0.04%,-1.14%,-1.3%,-0.72%,1.29%,-1.4%,-0.76%,-1.34%
NS(=O)(=O)c1ccc(N/N=C2\C(=O)Nc3ccc(C(=O)NCCCn4ccnc4)cc32)cc1,30.4%,7.1%,13.3%,4.07%,6.71%,3.95%,6.05%,5.08%,10.8%,4.43%
COc1cc(Nc2ncc3c(C)nc(-c4cccc(C(F)(F)F)c4)n3n2)cc(OC)c1OC,25.5%,4.46%,9.14%,4.53%,3.7%,7.78%,6.02%,2.94%,4.47%,2.07%
O=C(Nc1n[nH]c2cc(-c3cc(F)ccc3F)ccc12)C1CC1,5.44%,2.75%,2.04%,1.22%,0.5%,0.79%,1.31%,3.28%,3.73%,2.53%
CN(c1ccc(NC(=O)Nc2c(Cl)cccc2Cl)cc1)c1ccnc(Nc2cccc(CS(C)(=O)=O)c2)n1,8.89%,1.9%,3.33%,0.55%,1.93%,1.15%,1.15%,0.39%,1.32%,1.06%
O=C1NC(=O)C(c2cccc(Cl)c2)=C1Nc1ccc(Cl)c(C(=O)O)c1,5.8%,4.88%,4.16%,3.03%,4.21%,1.07%,2.57%,2.32%,1.79%,2.25%
CCc1cccc(CC)c1/C=C/c1cncc(C(=O)NC)c1,1.52%,1.47%,0.1%,1.86%,-3.19%,2.53%,6.21%,2.66%,5.44%,1.49%
CNC(=O)c1cncc(/C=C/c2c(C)cccc2C)c1,0.94%,0.04%,-1.47%,-0.04%,-1.42%,4.35%,2.33%,-2.91%,-2.08%,-2.38%
C[C@@H](Oc1cc(-n2cnc3ccc(OCC4CCN(C)CC4)cc32)sc1C(N)=O)c1ccccc1Cl,6.08%,6.84%,13.6%,3.55%,3.8%,5.44%,6.37%,5.29%,8.54%,5.69%
COc1cccc(/C=N/Nc2ncnc3c2cnn3-c2cccc(OC)c2)c1,1.31%,3.46%,3.86%,2.47%,1.38%,3.37%,6.05%,2.82%,3.51%,3.16%
CCS(=O)(=O)c1ccc(OC)c(Nc2ncc(-c3cccc(-c4ccccc4F)c3)o2)c1,5.42%,0.94%,-0.72%,0.42%,-0.69%,-0.76%,4.53%,0.32%,0.08%,-0.86%
Clc1ccc(CNc2nccc(-c3cnn4ncccc34)n2)cc1,2.91%,0.5%,-0.65%,0.23%,-1.43%,2.75%,16.9%,0.12%,7.72%,1.44%
FC(F)(F)c1cccc(Nc2nccc(-c3cnn4nc(-c5ccccc5)ccc34)n2)c1,4.35%,1.23%,2.01%,1.62%,0.24%,-0.33%,1.52%,2.48%,2.54%,2.27%
Cc1ccc(NC(=O)c2ccoc2)cc1-c1ccc(C(=O)NCC2CC2)cc1,0.72%,1.46%,3.27%,0.85%,1.22%,1.36%,1.47%,2.78%,3.5%,2.62%
Fc1ccc(-c2ncn(C3CCNCC3)c2-c2ccnc(Oc3ccc4c(c3)OCO4)n2)cc1,4.07%,4.2%,4.17%,2.83%,4.26%,6.52%,31%,5.84%,13.1%,4.86%
Fc1ccc(-c2ncn(C3CCNCC3)c2-c2ccnc(Oc3ccc(F)c(F)c3)n2)cc1,5.03%,1.98%,3.01%,0.64%,1.42%,4.09%,15.4%,0.31%,2.33%,-0.65%
